Where a name gives a salt, the structure may show the parent alone.
Experiments:
HCC1937 = test: relative cell viability, compound alone, vs DMSO (fraction of DMSO control); higher = less growth inhibition; conditions: 72 h
MDA-MB-231 = test: as above; conditions: 72 h
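Note: viability read out with the CCK-8 kit in 96-well plates, screening a set of 303 compounds acting on lipid metabolism targets.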

| Structure (SMILES) | relative cell viability (HCC1937) | relative cell viability (MDA-MB-231) |
| --- | --- | --- |
| C[C@H]1N=C(N(C)C)N=C(N)N1 [Imeglimin hydrochloride] | 0.912 | 0.838 |
| Cc1nc2ccc(NCc3cccc(C(F)(F)F)c3)cc2n(CCNC(=O)CO)c1=O | 0.667 | 0.835 |
| CC(O)(CC(=O)O)CC(=O)O [Meglutol] | 0.748 | 0.891 |
| CCCCCCCCCc1ccc(B(O)O)cc1 [4-Nonylphenylboronic acid] | 1.01 | 1.08 |
| CN(C)C(=N)NC(=N)N [Metformin hydrochloride] | 0.98 | 0.95 |
| N#Cc1c(O)c2c(-c3ccc(-c4ccccc4O)cc3)csc2[nH]c1=O | 0.719 | 0.907 |
| C=CCc1ccc(O)c(-c2cc(CC=C)ccc2O)c1 [Magnolol] | 1 | 0.968 |
| CC(C)n1c(/C=C/C(O)CC(O)CC(=O)O)c(-c2ccc(F)cc2)c2ccccc21 (stereo unspecified) [Fluvastatin sodium salt] | 0.924 | 0.863 |
| O=C(O)c1ccnc(N2CC(O)(c3ccc(OCc4c(-c5c(Cl)cccc5Cl)noc4C4CC4)cc3Cl)C2)c1 [Cilofexor] | 0.661 | 0.885 |
| O=C(O)Cc1cccc(OCCCN(Cc2cccc(C(F)(F)F)c2Cl)CC(c2ccccc2)c2ccccc2)c1 | 0.78 | 1.11 |
| COC(=O)/C=C/c1cccc(N(Cc2ccc(-c3ccc(N(C)C)cc3)cc2)C(=O)C2CCCCC2)c1 [Fexaramine] | 0.805 | 0.924 |
| Nn1nnc2ccccc21 [1-Aminobenzotriazole] | 1.07 | 0.937 |
| COc1ccc(C2(CNC(=O)c3ccc(NC(=O)c4ccco4)cc3)CCOCC2)cc1 | 0.84 | 0.873 |

— the supplement of paper PMC9492666
